Test results from PubChem BioAssay (EPA / NIEHS).
Active and inactive are the calls of the source. The calls were made as follows: active = hit-call score of the fitted dose curve at least 0.9, where 1 is the maximum; inactive = score below 0.9.

How the values were obtained:
[1] = BSK_3C_SRB: Viability Assessment in the BioMAP Diversity Plus: 3C Assay (AID 2283023); conditions: primary human endothelial cells (HUVEC);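 also: fitted both ways against DMSO so a hit may be signal rise or drop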
Summary of the method: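 Human umbilical vein endothelial cells in the 3C system, treated 24 h. Total protein measured by 0.1% sulforhodamine B staining after 10% TCA fixation, read at 560 nm; bidirectional fit versus DMSO.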

[2] = read-out: Matrix Metallopeptidase 1 (MMP1), MMP1 (gene 4312); test: BSK_BE3C_MMP1: BioMAP Diversity Plus: BE3C Assay for Matrix Metallopeptidase 1 (MMP1) Biomarker Activity (AID 2283024); conditions: primary human bronchial epithelial cells; actives raise or lower the signal
Summary of the method: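 MMP1 signal, measured by ELISA after a 24 h chemical exposure of human primary bronchial epithelial cells, is analysed with bidirectional fitting using DMSO as negative control.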

[3] = BSK_3C_Vis: BioMAP Diversity Plus: 3C Assay for Morphology Visualization (AID 2283025); conditions: primary human endothelial cells (HUVEC);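 also: fitted both ways so gain or loss versus DMSO counts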
Summary of the method: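 Morphology read by light microscopy serves as a background control for the multiplexed 3C assay in human umbilical vein endothelial cells, taken 24 h after dosing, with DMSO as the negative control and bidirectional curve fitting.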

[4] = read-out: Pselectin, SELP (gene 6403); test: BSK_4H_Pselectin: BioMAP Diversity Plus: 4H Assay for Pselectin Biomarker Activity (AID 2283026); conditions: primary human endothelial cells (HUVEC); actives raise or lower the signal
Summary of the method: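 Endothelial primary cells (human umbilical vein) are dosed, incubated 24 h, and assayed for surface P-selectin by ELISA; responses in either direction are fitted relative to the DMSO negative control.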

[5] = BSK_4H_SRB: Viability Assessment in the BioMAP Diversity Plus: 4H Assay (AID 2283027); conditions: primary human endothelial cells (HUVEC);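 also: cells exposed to compound for 24 h before staining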;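 as to AC50: curves fitted both ways versus DMSO so AC50 may be loss or gain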
Summary of the method: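 Cytotoxicity readout: sulforhodamine B (0.1%) staining of total protein after 10% TCA fixation, measured at 560 nm in human umbilical vein endothelium at 24 h. DMSO set the baseline; fitting was bidirectional.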

[6] = BSK_BE3C_SRB: Viability Assessment in the BioMAP Diversity Plus: BE3C Assay (AID 2283028); conditions: primary human bronchial epithelial cells;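 as to AC50: fitted both ways so AC50 may mark signal gain or loss versus DMSO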
Summary of the method: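 Human bronchial epithelial primary cells in confluent culture, 24 h after chemical dosing; total protein by 0.1% SRB staining after 10% TCA fixation, read at 560 nm. Bidirectional fitting versus DMSO baseline.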

[7] = read-out: Thrombomodulin, THBD (gene 7056); test: BSK_3C_Thrombomodulin: BioMAP Diversity Plus: 3C Assay for Thrombomodulin Biomarker Activity (AID 2283029); conditions: primary human endothelial cells (HUVEC); actives raise or lower the signal
Summary of the method: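 Endothelial cells from umbilical vein are dosed with test chemical and incubated 24 h. Thrombomodulin is then quantified by ELISA, with DMSO serving as negative control and activity baseline.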

[8] = read-out: Urokinase-type plasminogen activator receptor (uPAR), PLAUR (gene 5329); test: BSK_4H_uPAR: BioMAP Diversity Plus: 4H Assay for Urokinase-type plasminogen activator receptor (uPAR) Biomarker Activity (AID 2283030); conditions: primary human endothelial cells (HUVEC); actives raise or lower the signal
Summary of the method: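 Human umbilical vein endothelial cells in the 4H system, 24 h after chemical dosing. Cell-surface uPAR measured by ELISA, fitted in both directions versus DMSO; cytotoxicity checked by SRB total protein in parallel cultures.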

[9] = read-out: Vascular endothelial growth factor receptor 2 (Homo sapiens) (UniProt P35968); test: BSK_4H_VEGFRII: BioMAP Diversity Plus: 4H Assay for Vascular endothelial growth factor receptor 2 (VEGFR2) Biomarker Activity (AID 2283031); conditions: primary human endothelial cells (HUVEC); actives raise or lower the signal;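 as to AC50: cell-surface VEGFR2 protein level quantified by ELISA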
Summary of the method: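 Primary human umbilical vein endothelial cells (4H system), 24 h exposure; cell-surface VEGFR2 measured by ELISA. Bidirectional fitting versus DMSO; cytotoxicity checked in parallel by SRB total-protein staining.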

[10] = read-out: Human Leukocyte Antigen - DR isotype (HLADR), HLA-DRA (gene 3122); test: BSK_BE3C_HLADR: BioMAP Diversity Plus: BE3C Assay for Human Leukocyte Antigen - DR isotype (HLADR) Biomarker Activity (AID 2283032); conditions: primary human bronchial epithelial cells; actives raise or lower the signal
Summary of the method: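 Chemicals are dosed onto BE3C bronchial epithelial cultures of human origin and left 24 h. HLA-DR is then measured by ELISA, and the endpoint is fitted in both directions using DMSO as the activity baseline.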

[11] = read-out: Vascular cell adhesion molecule 1 (VCAM1), VCAM1 (gene 7412); test: BSK_4H_VCAM1: BioMAP Diversity Plus: 4H Assay for Vascular cell adhesion molecule 1 (VCAM1) Biomarker Activity (AID 2283033); conditions: primary human endothelial cells (HUVEC); actives raise or lower the signal
Summary of the method: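 Chemicals are added to primary human umbilical vein endothelial cells. After 24 h, VCAM-1 levels are measured by ELISA. Values come from bidirectional fitting referenced to DMSO.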

[12] = read-out: Interferon-gamma inducible Protein 10 (IP10), CXCL10 (gene 3627); test: BSK_BE3C_IP10: BioMAP Diversity Plus: BE3C Assay for Interferon-gamma inducible Protein 10 (IP10) Biomarker Activity (AID 2283034); conditions: primary human bronchial epithelial cells; actives raise or lower the signal
Summary of the method: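 IP-10 quantified by ELISA serves as the endpoint. Cells: primary human bronchial epithelium, read 24 h after compound addition. Activity is derived by bidirectional fitting with DMSO as negative control.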

[13] = read-out: Monokine induced gamma interferon (MIG), CXCL9 (gene 4283); test: BSK_BE3C_MIG: BioMAP Diversity Plus: BE3C Assay for Monokine induced gamma interferon (MIG) Biomarker Activity (AID 2283035); conditions: primary human bronchial epithelial cells; actives raise or lower the signal
Summary of the method: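 hu bronchial epithelial 1° cells, 24 h cpd; MIG by ELISA; bidirectional fit, DMSO = baseline.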

[14] = read-out: Transforming growth factor beta 1 (TGFb1), TGFB1 (gene 7040); test: BSK_BE3C_TGFb1: BioMAP Diversity Plus: BE3C Assay for Transforming growth factor beta 1 (TGFb1) Biomarker Activity (AID 2283036); conditions: primary human bronchial epithelial cells; actives raise or lower the signal
Summary of the method: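 Bronchial epithelial primary cells are treated with test chemical, then TGF-b1 is quantified by ELISA after 24 hours. Values derive from bidirectional fitting against DMSO, with cytotoxicity checked by SRB staining in parallel cultures.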

[15] = read-out: Plasminogen activator inhibitor-1 (PAI1), SERPINE1 (gene 5054); test: BSK_BE3C_PAI1: BioMAP Diversity Plus: BE3C Assay for Plasminogen activator inhibitor-1 (PAI1) Biomarker Activity (AID 2283037); conditions: primary human bronchial epithelial cells; actives raise or lower the signal
Summary of the method: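 Values derive from bidirectional fitting against DMSO baseline of PAI-1 levels, measured by ELISA in human bronchial epithelial cells 24 h after compound addition.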

[16] = read-out: urokinase plasminogen activator (uPA), PLAU (gene 5328); test: BSK_BE3C_uPA: BioMAP Diversity Plus: BE3C Assay for urokinase plasminogen activator (uPA) Biomarker Activity (AID 2283038); conditions: primary human bronchial epithelial cells; actives raise or lower the signal
Summary of the method: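 Primary human bronchial epithelial cells, uPA measured by ELISA 24 h after dosing. Bidirectional change relative to DMSO; cytotoxicity checked in parallel cultures by sulforhodamine B total-protein staining.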

[17] = read-out: Urokinase-type plasminogen activator receptor (uPAR), PLAUR (gene 5329); test: BSK_BE3C_uPAR: BioMAP Diversity Plus: BE3C Assay for Urokinase-type plasminogen activator receptor (uPAR) Biomarker Activity (AID 2283039); conditions: primary human bronchial epithelial cells; actives raise or lower the signal
Summary of the method: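 Steps: dose human primary bronchial epithelial cells, incubate 24 h, measure uPAR by ELISA, then fit gain- or loss-of-signal response bidirectionally relative to DMSO.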

[18] = read-out: Interleukin-6 (IL6), IL6 (gene 3569); test: BSK_CASM3C_IL6: BioMAP Diversity Plus: CASM3C Assay for Interleukin-6 (IL6) Biomarker Activity for (AID 2283040); conditions: primary human coronary artery smooth muscle cells; actives raise or lower the signal
[19] = read-out: Tissue plasminogen activator (tPA), PLAT (gene 5327); test: BSK_BE3C_tPA: BioMAP Diversity Plus: BE3C Assay for Tissue plasminogen activator (tPA) Biomarker Activity (AID 2283041); conditions: primary human bronchial epithelial cells; actives raise or lower the signal
Summary of the method: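 Gain- or loss-of-signal in tPA, measured by ELISA, derived by bidirectional fitting against DMSO. Cells: human primary bronchial epithelial; read at 24 h after chemical dosing.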

[20] = read-out: Interleukin-8 (IL8), CXCL8 (gene 3576); test: BSK_CASM3C_IL8: BioMAP Diversity Plus: CASM3C Assay for Interleukin-8 (IL8) Biomarker Activity (AID 2283042); conditions: primary human coronary artery smooth muscle cells; actives raise or lower the signal;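 also: IL-8 protein level quantified by ELISA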

Measured: AC50

CCCCCCc1ccc(O)cc1O
active: [1] 34.9 µM | [3] 39.8 µM | [4] 32.3 µM | [5] 32.5 µM | [6] 35.5 µM | [8] 36.6 µM | [10] 29.5 µM | [11] 31.8 µM | [12] 32.2 µM | [13] 30.9 µM | [14] 24.6 µM | [15] 31.6 µM | [16] 31.4 µM | [17] 34.1 µM | [19] 13.2 µM
inactive: [2] | [7] | [9] | [18] | [20]

COc1cccc(-c2ccc(/C=C\CN3CCCCCC3)cc2Cl)c1
active: [1] 25.8 µM | [2] 4.82 µM | [3] 14.9 µM | [4] 26.5 µM | [5] 27.9 µM | [8] 26.9 µM | [9] 32.6 µM | [10] 29.4 µM | [11] 28.4 µM | [12] 27.9 µM | [13] 32.7 µM | [14] 25.8 µM | [16] 23.6 µM | [17] 25.2 µM | [19] 29.2 µM
inactive: [6] | [7] | [15] | [18] | [20]

CC1=CC(=O)CC(C)(C)C1
not listed: [1]
inactive: all other assays above

CCOCCO
inactive: all assays above

C=CC(=C)CCC=C(C)C
not listed: [1]
inactive: all other assays above

COc1ccc(/C=C/S(=O)(=O)NC(=O)c2ccc(C)cc2Cl)cc1
not listed: [1]
inactive: all other assays above

O=P(OC(CCl)CCl)(OC(CCl)CCl)OC(CCl)CCl
active: [2] 7.97 µM | [3] 39 µM
not listed: [1]
inactive: all other assays above

CC[C@H]1OC(=O)[C@H](C)[C@@H](O[C@H]2C[C@@](C)(OC)[C@@H](O)[C@H](C)O2)[C@H](C)[C@@H](O[C@@H]2O[C@H](C)C[C@H](N(C)C)[C@H]2O)[C@](C)(O)C[C@@H](C)C(=O)[C@H](C)[C@@H](O)[C@]1(C)O
not listed: [1]
inactive: all other assays above

CCCCCCCCCCCCCCCO
active: [3] 37.3 µM | [4] 31.3 µM | [5] 36.1 µM | [7] 6.63 µM | [9] 36.8 µM | [11] 37.5 µM
not listed: [1]
inactive: all other assays above

CC1(C)C(=O)N(Br)C(=O)N1Br
not listed: [1]
inactive: all other assays above

CCOC(=O)c1ccc(C2CCC(NC[C@H](O)COc3ccc(O)c(NS(C)(=O)=O)c3)CC2)cc1 (some centres not stated)
active: [3] 37.1 µM | [4] 27 µM | [5] 27.5 µM | [16] 14.9 µM
not listed: [1]
inactive: all other assays above
